Hits are enriched below; roughly 8% of the tested compounds scored in any of these assays.
Lassa entry inh: blocks Lassa virus binding to or entry into cells; AID 540256; Potency, µM (top dose mostly 37.9 µM), without a hit: top-dose activity change, negative = inhibition, most hits filed as inhibitors; Lassa virus pseudotype entry inhibition, cell reporter; 300,000 compounds, 1.2% hits; calls by dose curve; tested in HEK293 cells; note: potency is the fitted concentration of half-maximal effect; % is set by controls: 0 for no effect and ±100 for the full control effect; nearly all actives have a fitted effect of over 50% in size
HCMV inh: inhibitors of human cytomegalovirus; activity change, negative = inhibition, % at 57.5 µM; 410,000 compounds, 4.5% hits; HFF cells, HCMV-luciferase reporter, 72 h; stronger effect = lower value; in the data active = activity change below about -60%; inconclusive = no clear call, values can overlap the other calls; inactive = above about -39%; note: % is set by controls: 0 for no effect and ±100 for the full control effect
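Luciferase read-out from HCMV-luciferase-infected HFFs (MOI 1 PFU/cell) 72 h post infection at 37C; compounds added after 16 h cell attachment; activity normalized between buffer-only basal and Salinomycin (10uM) inhibitor controls.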
Marburg entry inh: inhibitors of Marburg virus binding or cell entry; Marburg virus pseudotyped entry inhibition, cell reporter; 300,000 compounds, 1.8% hits; Potency, µM (top dose mostly 37.8 µM), without a hit: at the top dose activity change, negative = inhibition, most hits filed as inhibitors; AID 540276; calls by dose curve; tested in HEK293 cells; note: potency is the fitted concentration of half-maximal effect; % is set by controls: 0 for no effect and ±100 for the full control effect
FMDV antiviral: foot and mouth disease virus antiviral activity. Potency, µM (top dose mostly 57.9 µM), inactives show at the top dose activity change, negative = inhibition, most hits filed as inhibitors. FMDV antiviral cell-based qHTS. AID 1159524. 410,000 compounds, 1.2% hits; calls by dose curve; tested in HEK293T cells; note: read-out not given here; potency is the fitted concentration of half-maximal effect; % is set by controls: 0 for no effect and ±100 for the full control effect; nearly all actives have a fitted effect of over 45% in size
HCV inh: inhibitors of hepatitis C virus infection. Huh7.5.1 HCVcc-Cre infection, luciferase reporter, 44 h. Potency, µM (series often up to 41.8 µM), without a hit: top-dose activity change, negative = inhibition, most hits filed as inhibitors. 340,000 compounds, 3.4% hits; active = well fitted inhibition curve with a large enough effect; inconclusive = small, poorly fitted or top-dose-only effect, or another doubt; inactive = no such curve, though single readings can be large or run the other way; note: potency is the fitted concentration of half-maximal effect; % is set by controls: 0 for no effect and ±100 for the full control effect
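HCVcc-Cre virus at an moi near 0.5 was added right after compound to cells cultured 4 h from seeding (1,000 cells/well). Luciferase activity was determined 44 h later, 15 min after substrate addition at RT.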
SARS PLpro yeast: inhibitors of SARS-CoV papain-like protease in yeast; Potency, µM (highest dose often 32.9 µM), without a hit: at the top dose activity, positive = growth rescue, usual class: activators; 330,000 compounds, 0.19% hits; S. cerevisiae expressing SARS-CoV PLpro, growth rescue; calls by dose curve; note: potency is the fitted concentration of half-maximal effect; 0% is about no effect; nearly all actives have a fitted effect of over 55% in size
An asterisk follows results filed as active; ? = inconclusive; . = not tested or not shown; [ ] = remark or other dose.

SMILES	Lassa entry inh	HCMV inh	Marburg entry inh	FMDV antiviral	HCV inh	SARS PLpro yeast
CCOc1ccccc1N1CCN(C(=O)C2c3ccccc3Oc3ccccc32)CC1	7.1µM*	-17	?	-4%	?	-23%
Cc1ccc(N(C)S(=O)(=O)c2cccc(C(=O)Nc3nc4ccccc4[nH]3)c2)cc1	16µM*	-87*	12µM*	0%	11µM*	-9%
CCOC(=O)c1cccc(NC(=O)N2CC(CC)Sc3ccccc32)c1 (centres undefined)	?	?	.	-7%	.	.
Cc1onc(-c2ccccc2Cl)c1C(=O)Nc1ccccc1C(N)=O	-5%	-35	-19%	11µM*	-29%	-1%
COc1ccc2oc(=O)c(C(=O)NCCc3c(C)[nH]c4c(C)cccc34)cc2c1	?	-3	?	0%	.	.
COc1cc(-c2cc(C(=O)N3CCN(c4ccccn4)CC3)c3ccccc3n2)cc(OC)c1OC	-24%	40	?	?	13µM*	-1%
C[C@@H](C(=O)Nc1ccc2ccccc2c1)[C@H]1C[C@]1(C)[C@H](NS(=O)(=O)c1ccc(-c2ccccc2)cc1)c1ccccc1	-21%	-15	12µM*	3%	22%[8.37 µM]	5%
CCCOc1ccc(C2=NC(c3ccc(F)cc3)=Nc3ccc(OC)cc3N2)cc1	-19%[46.1 µM]	31	1%[46.1 µM]	17%	.	.
CCCCOc1ccc(OC(=O)c2sc3ncn(Cc4cccc(F)c4)c(=O)c3c2C)cc1	26%[46.1 µM]	10	.	-27%	.	.
CC(C)(C)c1ccc(Cn2c(=N)n(CC(O)c3ccco3)c3ccccc32)cc1 (centres undefined)	-27%	.	11µM*	20µM*	10µM*	0%
Cc1ccc(C)c(N/C(N)=N/c2nc(C)cc(C)n2)c1	-14%	-21	?	?	?	5%
Cc1cc(N)n2ncc(-c3ccc(F)cc3)c2n1	?	122	0%[46.1 µM]	47%	10µM*	5%
CN(C)c1ccc(C=Cc2ccnc3ccccc23)cc1N	.	-15	.	-3%	.	.
CCOC(=O)c1cc2c(=O)n3ccccc3nc2n(CCCOC)c1=NC(=O)c1cc2ccccc2o1	-3%[46.1 µM]	-4	7%[46.1 µM]	1%	.	.
COc1cccc(OC)c1OCCN1CCC(C(=O)NC(c2ccc3c(c2)OCO3)c2ccccn2)CC1 (centres undefined)	.	-61*	.	-6%	.	.
COc1ccc(-c2cn3nc(N4CCCC(C(=O)Nc5ccc(C)c(C)c5)C4)sc3n2)cc1 (centres undefined)	0%[46.1 µM]	0	.	11%	.	.
O=C(Nc1cnn(Cc2ccc(Cl)c(Cl)c2)c1)C12CC3CC(CC(C3)C1)C2	?	68	13µM*	0%	?	-33%
COC(=O)CC=C[C@@H](C)[C@H](OC)c1cc(OC)ccc1Br	.	.	3%[14.2 µM]	.	.	.
CCN(CC)CCC[C@H](C)N=C(c1ccccc1)c1c(O)n(C)c(=O)n(C)c1=O	.	.	-2%	.	.	.
CCc1ccc(NC(=O)Nc2ccon2)cc1	.	102	.	76%	4%	-2%
N=c1n(CCN2CCCC2)c2ccccc2n1CC(O)c1ccco1 (centres undefined)	?	-22	?	-2%	?	1%
Cc1c(-c2ccc(Cl)cc2)c(=O)oc2c(CN3CCN(C)CC3)c(O)ccc12	21%[46.1 µM]	-28	.	-21%	.	.
CC(O)C1C=CC=CC(=O)OC2CC3OC4C5OC5(C)CCC4(COC(=O)C4OC4(C)C(O)CO1)C2(C)C31CO1 (centres undefined)	.	-96*	?	.	.	.
CCc1ccc(S(=O)(=O)N(C(=O)Oc2ccccc2)c2ccc3oc(C)c(C(=O)OC)c3c2)cc1	?	-71*	.	-14%	.	.
Cc1cc(OCc2cc(C(=O)NC(C)c3c(C)nn(C)c3C)no2)cc(C)c1Cl (centres undefined)	.	?	.	-1%	11µM*	-6%
SMILES	Lassa entry inh	HCMV inh	Marburg entry inh	FMDV antiviral	HCV inh	SARS PLpro yeast
O=c1c2ccccc2nc(N2CCCC2)n1-c1ccc(Cl)cc1	1%	-63*	11%	-26%	?	-2%
CCOC(=O)c1[nH]c(C)c(CCC(=O)Nc2cc(C)ccc2OC)c1C	-18%[46.1 µM]	-22	.	-19%	.	.
COc1ccccc1OC(=O)c1ccc(SC)cc1OC	10µM*	-15	?	42%	?	-5%
CCCN(C(=O)CCc1nc(-c2ccc(C)cc2)no1)c1ccc(OCC)cc1	?	2	?	-18%	.	.
O=C(CCC1CCCCC1)NC1=NCCS1	?	3	6%	-18%	28%	-77%
COC(=O)C1=C(c2ccc(F)cc2OCc2ccccc2)C[C@@H]2CC[C@H]1N2C(=O)NC(C)C	.	-33	.	-19%	?	0%
CCSC1=C(C#N)C(c2ccc(Cl)cc2)C2=C(CCCC2=O)N1 (centres undefined)	-26%	-10	?	-21%	25µM*	1%
O=C(NCc1ccco1)c1ccc(Cn2cc([N+](=O)[O-])cn2)o1	1%	20	6%	8%	5%	0%
Cc1nnc(SC(=O)N2c3ccccc3Sc3ccccc32)s1	21µM*	?	?	.	?	18%
O=C(COc1ccc(C(=O)c2ccccc2)cc1)NCc1ccc(F)cc1	?	-76*	?	-15%	-8%	10%
O=C(NCc1cccnc1)c1ccc([N+](=O)[O-])o1	.	-85*	.	-1%	?	0%
CN(C)c1ccc(/C=C/c2cc[n+](C)c3ccccc23)cc1	?	-99*	7.9µM*	8.9µM*	11µM*	-6%
CC[C@H]1Nc2ccc(OC)cc2[C@@H](NS(C)(=O)=O)[C@@H]1C	.	1	.	.	.	.
CCN(CC)CCNC(=O)c1ccc2c(c1NCCO)C(=O)c1ccccc1C2=O	.	-109*	.	-26%	0.89µM*	-1%
O=C(c1cc(-c2ccccc2Cl)nc2ccccc12)N1CCN(c2ccccn2)CC1	.	.	.	?	-2%	3%
CN(CCc1ccccc1)Cc1c[nH]c2ccccc12	.	-99*	.	-25%	0%	-5%
COc1nc2ccccc2c(=O)n1-c1ccc(Cl)cc1	?	-61*	10%	-7%	3%	-5%
COc1ccc2[nH]c3c(c2c1)CCN1C(=O)N([C@@H](C)C(=O)NCc2ccccc2OC)C(=O)[C@]31C	.	17	.	-27%	13µM*	-1%
CCOC(=O)Cn1c(C(F)(F)F)nc2nc(Cl)c(Cl)nc21	-14%[46.1 µM]	-98*	-20%	?	?	.

Screening data as filed in PubChem.
